Measured values from the supplement of paper PMC11383364.

System: SUM149
Assay: percent difference in area under dose-response curve of relative cell number, RPMI vs HPLM; higher = drug relatively more effective in HPLM than RPMI (negative = less effective in HPLM)
Conditions: treatment time: 72 h; dose range: 10-point, 1 nM to 20 µM; media compared: RPMI vs HPLM

Row | Compound | percent difference in area under dose-response curve
1 | Cc1cc([N+](=O)[O-])ccc1NS(=O)(=O)c1cc(Cl)ccc1Cl | 11.9%
2 | Cc1ccc([N+](=O)[O-])cc1S(=O)(=O)N(C)/N=C/c1cnc2ccc(Br)cn12 | -9.04%
3 | CNC(=O)c1cc(Oc2ccc(NC(=O)Nc3ccc(Cl)c(C(F)(F)F)c3)cc2)ccn1 [Sorafenib] | 2.21%
4 | C/C=C/C/C=C/CCC(=O)[C@H]1O[C@H]1C(N)=O [Cerulenin] | -9.61%
5 | COc1cc2c(cc1O)CC[C@@H]1[C@@H]2CC[C@]2(C)[C@@H](O)CC[C@@H]12 [2Methoxyestradiol] | -12%
6 | O=C(CCCCCCC(=O)Nc1ccccc1)NO [Vorinostat] | 4.7%
7 | Cc1cc(Nc2cc(N3CCN(C)CC3)nc(/C=C/c3ccccc3)n2)n[nH]1 | -2.84%
8 | Nc1ccc(-c2ccc3ncc4ccc(=O)n(-c5cccc(C(F)(F)F)c5)c4c3c2)cn1 [Torin_2] | -2.02%
9 | CCOc1cc(N2CCC(O)CC2)ccc1Nc1ncc2c(n1)N(C)c1ccccc1C(=O)N2C | -8.79%
10 | Cc1cc(/C=C/c2ccc3cc(N(C)C)ccc3[n+]2C)c(C)n1-c1ccccc1 [Pyrvinium_pamoate] | -34.5%
11 | Cn1c(=O)c(F)c(Nc2ccc(I)cc2F)c2c(=O)n(C[C@@H](O)CO)cnc21 | -12.9%
12 | CCc1nc(N)nc(N)c1-c1ccc(Cl)cc1 [Pyrimethamine] | 33.6%
13 | Cc1nc(N)sc1-c1ccnc(Nc2ccc(N3CCOCC3)cc2)n1 | 11%
14 | O=C(O)c1ccc2c(c1)nc(Nc1cccc(Cl)c1)c1ccncc12 | 0.753%
15 | COc1cc2c(cc1O)CC[C@@H]1[C@@H]2CC[C@]2(C)[C@@H](O)CC[C@@H]12 [2_Methoxyestradiol] | 6.52%
